The assay deals with PARP1 L713F-nLuc biosensor (HCT116) (UniProt P09874). The experiment in a line: PARP1 L713F-nLuc/akaLuc ratio relative to DMSO control (biosensor stabilization) (fold change); higher = more PARP1 biosensor stabilization (target engagement / stabilizer), active = hit call of the paper. To be noted: stock concentration (mM; final µM = stock mM x 1): 2; 24 h.

A number with no mark means an inactive call.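 Rule for the calls: active = log2 fold change beyond 2 SD from the library mean after excluding viability outliers; inactive = within 2 SD.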

Sequence of PARP1 L713F-nLuc biosensor (HCT116) (P09874 whole entry L713F, looked up): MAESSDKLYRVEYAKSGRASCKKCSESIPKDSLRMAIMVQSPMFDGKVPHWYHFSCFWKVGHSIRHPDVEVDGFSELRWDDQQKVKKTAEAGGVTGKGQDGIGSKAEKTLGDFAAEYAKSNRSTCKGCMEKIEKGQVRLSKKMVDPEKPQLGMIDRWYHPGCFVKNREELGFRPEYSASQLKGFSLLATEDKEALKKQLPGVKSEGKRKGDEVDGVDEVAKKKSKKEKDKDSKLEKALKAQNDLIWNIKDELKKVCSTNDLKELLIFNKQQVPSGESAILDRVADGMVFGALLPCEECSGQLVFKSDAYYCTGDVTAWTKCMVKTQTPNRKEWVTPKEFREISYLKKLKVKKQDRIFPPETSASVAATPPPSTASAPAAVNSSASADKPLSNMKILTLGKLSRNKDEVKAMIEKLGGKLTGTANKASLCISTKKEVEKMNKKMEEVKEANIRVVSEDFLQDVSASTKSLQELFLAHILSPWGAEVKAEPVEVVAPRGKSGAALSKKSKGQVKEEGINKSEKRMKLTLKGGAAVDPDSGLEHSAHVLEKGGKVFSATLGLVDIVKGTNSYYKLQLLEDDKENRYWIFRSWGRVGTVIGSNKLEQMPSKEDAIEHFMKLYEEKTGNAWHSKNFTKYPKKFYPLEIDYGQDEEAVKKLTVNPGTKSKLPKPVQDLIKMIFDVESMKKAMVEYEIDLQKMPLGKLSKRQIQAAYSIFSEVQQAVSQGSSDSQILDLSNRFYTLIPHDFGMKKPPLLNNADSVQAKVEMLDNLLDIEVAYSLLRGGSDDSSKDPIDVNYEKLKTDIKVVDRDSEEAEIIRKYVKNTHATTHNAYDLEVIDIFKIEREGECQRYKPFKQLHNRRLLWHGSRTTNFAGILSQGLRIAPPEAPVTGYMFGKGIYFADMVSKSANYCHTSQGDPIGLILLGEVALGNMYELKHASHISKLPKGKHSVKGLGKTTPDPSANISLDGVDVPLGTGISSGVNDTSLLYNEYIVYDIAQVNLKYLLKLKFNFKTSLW

Take `CC(=O)c1c(O)c(C)c(O)c(Cc2c(O)c3c(c(C(=O)/C=C/c4ccccc4)c2O)OC(C)(C)C=C3)c1O` [Rottlerin]: the “PARP1 L713F-nLuc/akaLuc ratio” value was 0.628.

The values above are taken from the supplement of paper PMC11624193, “Coupling cellular drug-target engagement to downstream pharmacology with CeTEAM” (Nature Communications, 2024).
